Reference: the supplement of paper PMC9399229
Where a name gives a salt, the structure may show the parent alone. Over roughly 1,900 compounds, “relative cell viability (CellTiter-Glo), compound plus cabozantinib, relative to the cabozantinib arm (arm median 1.05; reference not stated)” has its median near 1.1; the lowest 2% begin near 0.15. Only a selection was taken, and the lowest values are over-represented in it overall.

These molecules were tested on Hep3B (assay: relative cell viability (CellTiter-Glo), compound plus cabozantinib, relative to the cabozantinib arm (arm median 1.05; reference not stated) (fraction); higher = more viable cells (less growth inhibition)). Details: cabozantinib 2 µM; 4 days.

Row | SMILES | relative cell viability
1 | COC(=O)N[C@H](C(=O)N1CC2(CC2)C[C@H]1c1nc(-c2ccc3c(c2)C(F)(F)c2cc(-c4ccc5[nH]c([C@@H]6[C@H]7CC[C@H](C7)N6C(=O)[C@@H](NC(=O)OC)C(C)C)nc5c4)ccc2-3)c[nH]1)C(C)C [Ledipasvir (GS5885)] | 1
2 | FC(F)(F)c1ccc(CNc2ccc(Cc3c[nH]c4ncc(Cl)cc34)cn2)cn1 [Pexidartinib (PLX3397)] | 1.07
3 | C[C@H]1COC2=C1C(=O)C(=O)c1c2ccc2c1CCCC2(C)C [Cryptotanshinone] | 0.918
4 | C=CC(=O)Nc1cccc(Nc2nc(Nc3ccc(N4CCN(C(C)=O)CC4)cc3OC)ncc2C(F)(F)F)c1 | 0.831
5 | COc1nc(C)cnc1NS(=O)(=O)c1cccnc1-c1ccc(-c2nnco2)cc1 [Zibotentan (ZD4054)] | 1.22
6 | C/C(=N\NC(=S)N1CCC1)c1ccccn1 | 0.0579
7 | CC(=O)Nc1ccccc1 [Acetanilide] | 1.07
8 | CC1=CC(=O)c2ccccc2C1=O [Menadione] | 1.05
9 | CC(C)(C)C(=O)Nc1ccc2c(c1)C(=O)C(=O)c1ccccc1-2 | 0.0959
10 | C[C@H]1O[C@@H](O[C@H]2[C@@H](O)C[C@H](O[C@H]3[C@@H](O)C[C@H](O[C@H]4CC[C@@]5(C)[C@H](CC[C@@H]6[C@@H]5C[C@@H](O)[C@]5(C)[C@@H](C7=CC(=O)OC7)CC[C@]65O)C4)O[C@@H]3C)O[C@@H]2C)C[C@H](O)[C@@H]1O [Digoxin] | 0.0999
11 | CO[C@H]1C[C@@H]2CC[C@@H](C)[C@@](O)(O2)C(=O)C(=O)N2CCCC[C@H]2C(=O)O[C@H]([C@H](C)C[C@@H]2CC[C@@H](OP(C)(C)=O)[C@H](OC)C2)CC(=O)[C@H](C)/C=C(\C)[C@@H](O)[C@@H](OC)C(=O)[C@H](C)C[C@H](C)/C=C/C=C/C=C/1C [Ridaforolimus (Deforolimus, MK-8669)] | 1.3
12 | CN/C(=N\CCSCc1nc[nH]c1C)NC#N [Cimetidine] | 0.986
13 | COc1cccc2c1C(=O)c1c(O)c3c(c(O)c1C2=O)C[C@@](O)(C(C)=O)C[C@@H]3O[C@H]1C[C@H](N)[C@H](O)[C@H](C)O1 [Daunorubicin HCl] | 0.0514
14 | COc1cccc2c1C(=O)c1c(O)c3c(c(O)c1C2=O)C[C@@](O)(C(=O)CO)C[C@@H]3O[C@H]1C[C@H](N)[C@H](O)[C@H](C)O1 [Doxorubicin (Adriamycin)] | 0.111
15 | COc1cccc2c1C(=O)c1c(O)c3c(c(O)c1C2=O)C[C@@](O)(C(=O)CO)C[C@@H]3O[C@H]1C[C@H](N)[C@H](O[C@@H]2CCCCO2)[C@H](C)O1 [Pirarubicin] | 0.178
16 | COc1cccc2c1C(=O)c1c(O)c3c(c(O)c1C2=O)C[C@@](O)(C(=O)CO)C[C@@H]3O[C@H]1C[C@H](N)[C@@H](O)[C@H](C)O1 [Epirubicin HCl] | 0.045
17 | Cc1onc(-c2ccccc2Cl)c1C(=O)N[C@@H]1C(=O)N2[C@@H]1SC(C)(C)[C@@H]2C(=O)O [Cloxacillin Sodium] | 1.1
18 | C=C1CC[C@H](O)C/C1=C/C=C1\CCC[C@]2(C)[C@@H]([C@H](C)CCCC(C)(C)O)CC[C@@H]12 [Calcifediol] | 0.993

Row | SMILES | relative cell viability
19 | CC[C@H](C)C[C@H](C)CCCCCCCCC(=O)N[C@H]1C[C@@H](O)[C@@H](NCCN)NC(=O)[C@@H]2[C@@H](O)CCN2C(=O)[C@H]([C@H](O)CCN)NC(=O)[C@H]([C@H](O)[C@@H](O)c2ccc(O)cc2)NC(=O)[C@@H]2C[C@@H](O)CN2C(=O)[C@H]([C@@H](C)O)NC1=O [Caspofungin Acetate] | 1.1
20 | Nc1ncnc2n[nH]c(Nc3ccc(F)cc3)c12 | 1.05
21 | Cc1ccc(C(=O)Nc2ccc(CN3CCN(C)CC3)c(C(F)(F)F)c2)cc1C#Cc1cnc2[nH]ncc2c1 | 0.279
22 | Cc1ccc(NC(=O)c2ccc(CN3CC[C@H](N(C)C)C3)c(C(F)(F)F)c2)cc1Nc1nccc(-c2cncnc2)n1 [Bafetinib (INNO-406)] | 1.05
23 | Cc1ccc(C(=O)Nc2ccc(CN3CCN(C)CC3)c(C(F)(F)F)c2)cc1C#Cc1cnc2cccnn12 | 0.127
24 | CC(C)(F)C[C@H](N[C@@H](c1ccc(-c2ccc(S(C)(=O)=O)cc2)cc1)C(F)(F)F)C(=O)NC1(C#N)CC1 [Odanacatib (MK-0822)] | 1.15
25 | CN1CCc2c(c3ccccc3n2Cc2ccc(C(=O)NO)cc2)C1 [Tubastatin A HCl] | 1.01
26 | Cn1cc(CNCC2CCN(c3ncc(C(=O)NO)cn3)CC2)c2ccccc21 | 0.121
27 | CN1CCc2c(c3ccccc3n2Cc2ccc(C(=O)NO)cc2)C1 [Tubastatin A] | 1.16
28 | COc1cc(C(=O)NS(=O)(=O)c2ccccc2C)ccc1Cc1cn(C)c2ccc(NC(=O)OC3CCCC3)cc12 [Zafirlukast] | 0.9
29 | C[C@H](NCc1ccc(OCc2cccc(F)c2)cc1)C(N)=O [Safinamide Mesylate] | 1.22
30 | OC[C@H]1O[C@@H](OCCc2ccc(O)cc2)[C@H](O)[C@@H](O)[C@@H]1O [Salidroside] | 0.974
31 | C[C@H]1O[C@H](O[C@H]2[C@H](O)[C@@H](O)[C@@H](O[C@H]3[C@H](O)[C@@H](O)C(O)O[C@@H]3CO)O[C@@H]2CO)[C@H](O)[C@@H](O)[C@@H]1N[C@H]1C=C(CO)[C@@H](O)[C@H](O)[C@H]1O (stereo partly specified) [Acarbose] | 1.21
32 | O=C1c2cccc(O)c2C(=O)c2c(O)cc(CO)cc21 [Aloe-emodin] | 1.04
33 | O=C1c2c(O)ccc(O)c2C(=O)c2c(NCCNCCO)ccc(NCCNCCO)c21 [Mitoxantrone] | 0.0306
34 | O=C1c2c(O)ccc(O)c2C(=O)c2c(NCCNCCO)ccc(NCCNCCO)c21 [Mitoxantrone HCl] | 0.0809
35 | COc1cc([C@@H]2c3cc4c(cc3[C@@H](O[C@@H]3O[C@@H]5CO[C@@H](c6cccs6)O[C@H]5[C@H](O)[C@H]3O)[C@H]3COC(=O)[C@H]23)OCO4)cc(OC)c1O [Teniposide] | 0.104
36 | COc1cc([C@@H]2c3cc4c(cc3[C@@H](O[C@@H]3O[C@@H]5CO[C@@H](C)O[C@H]5[C@H](O)[C@H]3O)[C@H]3COC(=O)[C@H]23)OCO4)cc(OC)c1O [Etoposide] | 0.923
